Source: PubChem (several laboratories)
A selection: hits, their analogues and other compounds. The true share with any hit is near 2.6%.
CF NFkB inh – inhibitors of cystic fibrosis induced NF-kB; KKLEB NF-kB-GFP reporter, PAF-induced, GFP fluorescence overnight; inhibition, % at 5 µM; 0.86% of 360,000 active; AID 588850;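 active = at least 50% inhibition at 5 µM, scaled per plate between neutral and stimulator controls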;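 also: PAF is a Pseudomonas aeruginosa culture filtrate used as stimulus; plate controls were PAF-stimulated DMSO wells for no effect and unstimulated DMSO wells for full effect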
LGR2 inh – blocks bursicon-induced cAMP signaling via Drosophila LGR2. 0.35% of 380,000 active. AID 720647. inhibition, % at 9.99 µM. HEK293 LGR2, CRE-luciferase, bursicon-stimulated, 4 h;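 active = drop in luminescence signal, shown as inhibition above about 50% in the replicate tests, limit read from the data, passing the limit was not always enough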;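 also: agonist challenge used bursicon conditioned medium at about half maximal strength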
TWEAK Fn14 block – inhibitors of TWEAK-Fn14 interaction signaling. 2% of 360,000 active. inhibition, % at 10 µM. TWEAK-stimulated Fn14 reporter cells, luciferase luminescence, 8 h. AID 1159606; in the data active = inhibition above about 50%
KKLEB tox – reduces viability of KKLEB cystic fibrosis airway cells. AID 602141. KKLEB CF airway cells viability, ATPlite luminescence, overnight; active compounds read low; cells stimulated with P. aeruginosa culture filtrate. activity change (cytotoxicity), % at 5 µM. 0.36% of 360,000 active;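 active = corrected activity change at or below -50% at 5 µM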
EWS-Fli inh – blocks EWS/Fli oncoprotein-driven transcription | A673 NR0B1-luciferase reporter, viability-normalised | inhibition, % at 12.6 µM | 0.67% of 350,000 active | AID 651661;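 active = mean inhibition of at least 50% after viability correction, with every replicate also passing that limit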;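 also: firefly luciferase signal divided by Alamar Blue viability fluorescence both relative to DMSO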
TROY NFkB inh – blocks TROY-dependent signaling in reporter cells; Q293 LMP1-TROYcd NF-kB luciferase reporter, 4 h; 0.98% of 360,000 active; inhibition, % at 10 µM;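 active = compounds whose plate-normalised and pattern-corrected inhibition of the luciferase reporter signal at the single screening dose is 50% or more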
Starred values were filed as active, the others as inactive; ? = inconclusive; . = no result shown; ! = a repeat was not active.

SMILES	CF NFkB inh	LGR2 inh	TWEAK Fn14 block	KKLEB tox	EWS-Fli inh	TROY NFkB inh
Cc1ccc(/C=C2\C(=O)ON=C2c2ccccc2)o1	11	3	6	-13	4	16
COc1ccc(CCC(C)NC2CCCCCCC2)cc1 (stereo not given)	-10	11	-26	2	11	-1
Cc1sc2ncnc(N3CCC(C(=O)Nc4nc(-c5cccs5)cs4)CC3)c2c1C	3	-20	67*	-7	-35	25
COc1cccc(C(C)(O)c2nc(-c3cc(F)cc(F)c3)cs2)c1 (stereo not given)	46	12	54*	-5	18	31
CCN(CCO)c1ccc(Nc2cc(-c3ccc(-c4ccccc4)cc3)ncn2)cc1	-17	.	-28	4	-9	-23
CN(C)c1ccc(C=C2SC(=S)N(Cc3ccco3)C2=O)cc1	-60	5	-26	-40	-34	-29
CC(=O)NNc1ncnc2c1cnn2-c1ccc(C)cc1	6	-8	30	5	-29	14
CCOC(=O)c1c(NC(=S)NCCc2ccccc2)sc2c1CC(C(C)C)OC2 (stereo not given)	60*	8	1	-36	-12	29
CCCN(C)C[C@H]1Oc2cc(C#Cc3ccncc3)ccc2S(=O)(=O)N([C@@H](C)CO)C[C@H]1C	.	-9	.	.	20	.
COc1ccc2c(c1)c(CC(=O)OCC(N)=O)c(C)n2C(=O)c1ccc(Cl)cc1	12	5	25	-10	4	54*
NC(=O)COC(=O)c1cccc2c1-c1ccccc1C2=O	5	4	-8	2	7	-7
COc1ccc(CCn2c(-c3ccco3)nc3nc4ccccc4nc32)cc1	-10	-13	57*	-3	.	32
Cc1ccc(S(=O)(=O)N(C)C[C@H]2OCCCC[C@H](C)Oc3ccc(NC(=O)CCCN(C)C)cc3C(=O)N([C@H](C)CO)C[C@@H]2C)cc1	.	-12	.	.	-3	.
COc1cccc(S(=O)(=O)N2CC[C@@H]3[C@H]2c2cc(C4=CCCCC4)ccc2N(C)[C@H]3CO)c1	.	-31	.	.	-5	.
CC(C)NC(=O)N1C[C@H]2[C@@H](c3ccccc31)[C@H](CO)N2Cc1ccccc1	.	0	.	.	12	.
CCOc1ccc(/C=C2\CCC(C3CCCC3)C2=O)cc1OC (stereo not given)	-8	-16	-20	-5	-65	-49
CN(C)C(=O)c1cccc(-c2ccccc2[C@@H]2[C@H](C#N)N(C(=O)C3CCCCC3)[C@H]2CO)c1	.	-25	.	.	1	.
O=C(Nc1ccc2c(c1)OCCO2)c1cc2sccc2n1Cc1ccc(F)cc1	4	.	49	3	.	7
CSc1nnc(NC(=O)c2ccc3c(c2)OCO3)s1	-8	67*	92*	0	62*	71*
Cc1cc(N2CCC(C)CC2)n2ncc(-c3ccccc3)c2n1	11	?	83*	-8	.	84*
Cc1ccc2nc(-c3cccc(S(=O)(=O)N4CCCC4)c3)cn2c1	-3	0	-1	2	.	-9
COc1cccc(-c2cnc3c(c2)C(=O)N([C@H](C)CO)C[C@H](C)[C@H](CN(C)C(=O)Nc2ccc4c(c2)OCO4)O3)c1	.	32	.	.	-8	.
O=C(CN1CCOCC1)NCC[C@H]1CC[C@@H](NC(=O)Nc2ccccc2)[C@H](CO)O1	.	-6	.	.	2	.
Cc1ccc(CNC(=O)c2oc3ccc(S(=O)(=O)N4CCC5(CC4)OCCO5)cc3c2C)cc1	9	.	54*	-25	.	34
C[C@@H]1CCCCO[C@H](CN(C)C)[C@@H](C)CN([C@H](C)CO)C(=O)c2cc(NC(=O)CCC(F)(F)F)ccc2O1	.	-14	.	.	-7	.
SMILES	CF NFkB inh	LGR2 inh	TWEAK Fn14 block	KKLEB tox	EWS-Fli inh	TROY NFkB inh
O=C(Nc1ccc2ccccc2c1)c1ccccc1F	-15	52*	36	-5	21	-17
CCOC(=O)c1cn[nH]c1NC(=S)Nc1ccc(OC)cc1	31	.	76*	-20	21	62*
C[C@@H]1CN([C@H](C)CO)C(=O)Cc2cc(NC(=O)Cc3cn(C)c4ccccc34)ccc2O[C@@H]1CN(C)S(=O)(=O)c1ccc(Cl)cc1	.	-1	.	.	16	.
Cc1sc2nc3c4ccccc4c(NCc4ccco4)nn3c(=O)c2c1C	-25	.	64*	-6	.	-30
COc1cc(/C=N/Nc2ccc3ccccc3c2)ccc1OC(=O)c1ccco1	5	-3	51*	10	.	46
C[C@H](CO)N1C[C@H](C)[C@@H](CN(C)Cc2ccncc2)Oc2ncc(C3=CCCCC3)cc2C1=O	.	12	.	.	-16	.
CC1Oc2ccccc2C=C1/C=N/Nc1ccc(C(=O)O)cc1 (stereo not given)	23	-94	61*	-17	-43	-10
CC1CCCC=CC2CC(OC(=O)CN(C)C)CC2C(O)C=CC(=O)O1 (stereo not given)	71*	.	41	-41	63*	-10
CNC[C@@H]1Oc2ccc(NC(=O)Nc3cccc4ccccc34)cc2CC(=O)N([C@@H](C)CO)C[C@@H]1C	.	-50	.	.	-2	.
CCc1cc[n+](C2=C([O-])c3ccccc3C(=O)/C2=N\S(=O)(=O)c2cccs2)cc1	74*	17	16	-25	3	24
CSc1ncccc1C(=O)Nc1ccc2c(c1)OCCO2	-11	-6	50*	8	-6	2
CCN(C(=S)Nc1cccc2ccccc12)c1ccccc1	-8	21	83*	-1	-10	31
COc1cc(/C=N/NC(=O)c2ccc(N)cc2)ccc1OC(=O)c1cccc(C)c1	-21	5	4	7	.	53*
CC(=O)c1cccc2c(O)c(C3=Nc4ccccc4C3=O)[nH]c12	4	.	11	-1	.	54*
Cc1ccc(-c2cnn3c(N4CCOCC4)cc(C)nc23)cc1	-8	10	85*	-11	17	73*
O=C(CSc1nc2ccccc2c(=O)n1-c1ccc(SC(F)F)cc1)Nc1ccc(N2CCOCC2)cc1	66*	33	5	-66*	36	17
Cc1ccc(S(=O)(=O)N2[C@@H](c3ccc(Br)cc3)C(C(=O)O)=CC[C@H]2c2ccc(C(C)C)cc2)cc1	48	-4	21	6	-1	70*
CCCN(C)C[C@@H]1Oc2ncc(C#CCC(C)C)cc2C(=O)N([C@@H](C)CO)C[C@H]1C	.	2	.	.	-3	.
COc1ccccc1NC(=O)N[C@@H]1CC[C@H](CCNC(=O)c2ccc3c(c2)OCO3)O[C@H]1CO	.	-13	.	.	-1	.
COc1ccccc1NS(=O)(=O)c1cccc(NC(=O)c2ccc3ccccc3n2)c1	-18	8	69*	-1	-26	33
COc1ccc(-c2cc(=O)oc3cc(OC(C)C(=O)NC4CC4)ccc23)cc1 (stereo not given)	1	-4	-9	4	5	-17
